High-throughput results as filed in PubChem.
Only some compounds are listed: those with a hit (about 18% of all), similar ones and a draw of the others.
RORgamma inh: qHTS for inhibitors of ROR gamma transcriptional activity; Nuclear receptor ROR-gamma (Mus musculus), P51450; Drosophila S2 Gal4-RORgamma UAS-luciferase reporter, 20 h; Potency, µM (series often up to 53.6 µM), for the others: at the highest dose activity change, negative = inhibition, usual class: inhibitors; hit rate 5.4% among 310,000; also: potency is read from the fitted curve at half-maximal effect; nearly all actives have a fitted effect of over 60% in size
Target sequence (P51450 whole entry, looked up, the tested form may be a part): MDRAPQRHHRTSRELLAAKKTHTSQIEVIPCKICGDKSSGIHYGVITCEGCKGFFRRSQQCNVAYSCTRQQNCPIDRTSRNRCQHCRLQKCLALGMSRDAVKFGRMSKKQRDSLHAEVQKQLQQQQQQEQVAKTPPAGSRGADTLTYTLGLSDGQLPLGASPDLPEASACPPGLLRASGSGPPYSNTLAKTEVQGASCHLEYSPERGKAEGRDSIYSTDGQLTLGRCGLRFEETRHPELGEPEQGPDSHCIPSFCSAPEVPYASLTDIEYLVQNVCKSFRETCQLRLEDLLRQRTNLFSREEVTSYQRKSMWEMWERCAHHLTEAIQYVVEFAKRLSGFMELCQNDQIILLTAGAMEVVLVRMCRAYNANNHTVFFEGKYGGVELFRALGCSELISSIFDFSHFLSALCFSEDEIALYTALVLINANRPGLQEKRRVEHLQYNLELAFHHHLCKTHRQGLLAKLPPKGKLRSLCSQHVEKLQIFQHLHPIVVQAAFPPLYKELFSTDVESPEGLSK
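A Gal4/UAS one-hybrid system in insect cells: metallothionein-promoter Gal4–ROR gamma fusion plus Photinus luciferase reporter. Copper sulfate 700 uM final, 20 hr ambient incubation, luminescent detection after 10 min with reagent.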
TDP1 cell CPT: qHTS for Inhibitors of human tyrosyl-DNA phosphodiesterase 1 (TDP1): qHTS in cells in presence of CPT; chicken DT40 Tdp1-/-;hTDP1 cells + 20 nM CPT, ATP luminescence, 48 h; Potency, µM (top dose mostly 46.2 µM), for inactives: at the top dose activity change, negative = growth inhibition, hits mostly inhibitors; hit rate 12% among 420,000; also: potency is read from the fitted curve at half-maximal effect; nearly all actives have a fitted effect of over 55% in size
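Chicken DT40 Tdp1-/- cells complemented with human TDP1, 400 cells/well, exposed to compounds plus 20 nM camptothecin for at least 48 h at 37 C; viability read as ATP content by CellTiter-Glo luminescence.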
LDHA block: qHTS assay for inhibitors of human lactate dehydrogenase; L-lactate dehydrogenase A chain (Homo sapiens), P00338; purified LDHA, NADH/diaphorase-resazurin fluorescence; stronger effect = lower value; activity change, % (values are at about 110 or 230 µM); hit rate 0.15% among 480,000; AID 1347041, 2019; in the data active = activity change below about -30%; inconclusive = mostly about -25% to -30%;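 also: plate controls were DMSO wells for no effect and wells without enzyme for full effect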
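Remaining NADH was detected by diaphorase (0.133 mg/mL) converting 37 µM resazurin to fluorescent resorufin, read at 0 and 20 minutes. The preceding 5-minute room-temperature reaction used 2 nM LDHA, 0.2 mM sodium pyruvate and 0.06 mM NADH at pH 7.4.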
VP16 counter: VP16 counterscreen qHTS for inhibitors of ROR gamma transcriptional activity. Potency, µM (top dose mostly 53.6 µM), for the others: top-dose activity, negative = inhibition, most hits filed as inhibitors. Drosophila S2 Gal4-VP16 UAS-luciferase, luminescence, 20 h. AID 2546, 2010. hit rate 3.5% among 310,000;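 also: Gal4-VP16 expression switched on by copper sulfate through the metallothionein promoter; potency is read from the fitted curve at half-maximal effect; nearly all actives have a fitted effect of over 50% in size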
TDP1 cell noCPT: qHTS for Inhibitors of human tyrosyl-DNA phosphodiesterase 1 (TDP1): qHTS in cells in absence of CPT; DT40 Tdp1-/- hTDP1 cells, no CPT, ATP luminescence, 48 h; Potency, µM (titrated, usually from 46.2 µM), for the others: at the highest dose activity change, negative = growth inhibition, most hits filed as inhibitors; hit rate 15% among 420,000; AID 686978, 2013; also: potency is read from the fitted curve at half-maximal effect; nearly all actives have a fitted effect of over 55% in size
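Chicken DT40 Tdp1-/- cells stably complemented with human TDP1 were seeded at 400 cells/well with DMSO in place of 20 nM camptothecin. After compound pinning, cells grew at least 48 hr at 37 °C; viability read by CellTiter-Glo luminescence.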
IL-1B inflam inh: qHTS for Inhibitors of Inflammasome Signaling: IL-1-beta AlphaLISA Primary Screen; AID 743279, 2014; hit rate 4.7% among 360,000; activity change, % at 57.5 µM; THP-1 LPS/ATP IL-1B secretion, AlphaLISA, 16 h; stronger effect = lower value; in the data active = activity change below about -50%; inconclusive = mostly about -30% to -49%
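Secreted IL-1B measured by AlphaLISA bead assay after 16 h compound exposure of THP-1 cells; compounds (final up to 57.5 uM) added 1 h before LPS (250 ng/mL) and ATP (1.25 mM) stimulation; lower signal means less secretion.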
* = called active by the depositor; i = inactive; ? = inconclusive; . = not tested or not shown; [ ] = dose if it differs, or a comment. Unless noted, calls follow the shape of the dose curve; as a rule, active = well fitted curve in the direction sought with a large enough effect; inconclusive = small, poorly fitted or top-dose-only effect, or another doubt; inactive = no such curve, though single readings can be large; an effect the other way counts as inactive or inconclusive. Unless noted, % is scaled to controls: 0 for no effect and ±100 for the full control effect.

SMILES	RORgamma inh	TDP1 cell CPT	LDHA block	VP16 counter	TDP1 cell noCPT	IL-1B inflam inh
Cc1cccc(N2CCN(C(=O)C3CCCN(S(=O)(=O)c4cccc5nsnc45)C3)CC2)c1C (stereo unspecified)	.	3%	-2	.	18µM*	.
Cc1nc2ccc(Cl)cc2cc1C(=O)N1CCN(CC(=O)N2CCCC2)CC1	.	.	-11	.	.	.
C[C@]12C(=O)N(c3ccc(Cl)cc3)C(=O)N1[C@H]1c3ccccc3OC[C@@H]1[C@H]2c1ccccc1	-14%	?	-4	-3%	?	-6
Cc1cccc(NC(=O)c2cc3c(s2)CCC3)c1C	.	.	8	.	.	.
O=C(CSCc1cccc(F)c1)N1CCN(c2ccccc2)CC1	1%	?	-2	17%	?	-11
COC(=O)c1ccc(/C=C2/SC(=S)N(CCC(=O)NCCCN3CCOCC3)C2=O)cc1	8%	?	-1	6%	?	-57*
O=C(CCc1ncc(-c2ccccc2)o1)NCC(c1ccccc1)N1CCCC1 (stereo unspecified)	.	.	-8	.	.	.
Cc1cccc(-n2c(C)cc(C=C3C(=O)c4ccccc4C3=O)c2C)c1	-19%	?	-2	3%	13µM*	-58*
CCC(Sc1nc(C)cc(=O)[nH]1)C(=O)Nc1sc2c(c1C#N)CCCC2 (stereo unspecified)	13%	16µM*	1	-6%	16µM*	48
CN(c1ncnc2scc(-c3ccc(Cl)cc3)c12)C1CC1	.	.	-17	.	.	.
O=C(c1ccccc1C(=O)N1CCN(c2ccc(F)cc2)CC1)N1CCN(c2ccc(F)cc2)CC1	-2%	?	-7	10%	9.2µM*	-4
CC(C)Cn1cnc2c1c(=O)n(CC(=O)N1CCc3ccccc31)c(=O)n2Cc1ccccc1	.	.	-13	.	.	.
C/C(Cn1cnc([N+](=O)[O-])n1)=N\NC(=O)c1ccc(F)cc1	-43%	7%	6	-9%	-16%	0
CCN(CC)C(=O)c1[nH]cnc1C(=O)N[C@@H](Cc1ccccc1)C(=O)OC(C)(C)C	10µM*	?	-2	?	?	28
CCN(C(=O)c1ccc(C(=O)N(CC)c2ccccc2C)cc1)c1ccccc1C	.	?	-3	.	16µM*	.
Cc1cc(N2CCOCC2)nc2ccc(NC(=O)CCC(=O)N3CCCC(C)C3)cc12 (stereo unspecified)	-11%	-4%	12	-24%	-28%	-1
NC(=O)c1cccc(Nc2nc(C(N)Cc3ccc(C(F)(F)F)cc3)cs2)n1 (stereo unspecified)	.	6.5µM*	-14	.	10µM*	-28
O=C(Cc1ccc(NC(=O)C2CCCN(C(=O)C3CCCCC3)C2)cc1)Nc1cccc(C(=O)N2CCCC2)c1 (stereo unspecified)	.	29µM*	-1	.	?	24
COc1ccc(C)cc1/C=C/C(=O)N1CCN(S(=O)(=O)c2cccs2)CC1	.	21µM*	-2	.	?	-10
COc1ccc(C(=O)Nc2ccc(C)cn2)c(OC)c1	4µM*	21µM*	-8	4µM*	?	-10
Clc1ccc(-n2ncc3c(N4CCCCCC4)ncnc32)cc1	?	?	-3	14µM*	?	-6
C=CCC1C=CCC(CC=C)N1C(=O)c1ccccc1[N+](=O)[O-] (stereo unspecified)	2%	13µM*	-5	-1%	?	-19
CN(C)c1nc(N(C)C)nc(-n2cnc(SCc3ccccc3)n2)n1	.	.	0	.	.	.
COc1ccc(CSc2ccc(S(=O)(=O)N3CCOCC3)cn2)cc1F	.	.	-1	.	.	.
Cc1c(-c2ccccc2)oc2c(C(=O)N(C)c3ccccc3)cccc2c1=O	.	.	5	.	.	.
SMILES	RORgamma inh	TDP1 cell CPT	LDHA block	VP16 counter	TDP1 cell noCPT	IL-1B inflam inh
CCN(c1ccc(-c2csc(C3CC3)n2)cc1)S(C)(=O)=O	.	.	-1	.	.	.
c1cc(-c2cc3nc(NC4CCCCC4)ccn3n2)ccc1OCCN1CCOCC1	.	3.3µM*	-9	.	3.3µM*	-76*
Cc1oc(C(=O)Nc2ccc(O)cc2)cc1COc1ccccc1	-38%	?	13	-12%	16µM*	-6
O=S(=O)(NCc1ccc(N2CCOCC2)nc1)c1cc(C(F)(F)F)cc(C(F)(F)F)c1	.	.	8	.	.	.
COc1ccc2c(c1)c(CC(=O)Nc1ccc(C(C)=O)cc1)c(C)n2C(=O)c1ccc(Cl)cc1	81%	21µM*	-12	0%	16µM*	-5
CC(Sc1nnc(-c2cccs2)n1-c1ccccc1)C(=O)Nc1ccc2c(c1)OCO2 (stereo unspecified)	.	.	10	.	.	.
C[C@@]12C(=O)Nc3ccc(Cl)cc3C(=O)N1[C@H]1c3cc(Br)ccc3OC[C@@H]1[C@@H]2c1ccccc1	.	23µM*	2	.	?	-28
C=C(C)c1ccc(C(C)(C)NC(=O)N2CCN(C)CC2)cc1	-12%	16µM*	-7	6%	21µM*	29
CCOc1ccc(NC(=O)Nc2cc(OCC(F)(F)F)cc(OCC(F)(F)F)c2)cc1	?	2.9µM*	-7	-26%	2.9µM*	-3
Cc1ccccc1Nc1c(-c2ccccn2)nc2c(C)cccn12	4µM*	?	-13	7.9µM*	?	-12
O=C(COc1cc(Cl)ccc1Cl)N1CC=C(c2ccccc2)CC1	.	.	0	.	.	.
CCOC(=O)c1c(CSc2ccc(C)cc2)n(C)c2cc(Br)c(O)c(CN(C)C)c12	-33%	?	2	3%	8.2µM*	0
COc1ccc2c(c1)c(C(=O)N/N=C/c1ccc(Cl)cc1)c(C)n2C	?	?	-4	13%	?	?
O=C(CSc1nccnc1N1CCN(c2ccc(F)cc2)CC1)Nc1ccc(F)cc1	.	.	2	.	.	.
O=C(NC(c1ccccc1)c1ccccn1)c1cccc[n+]1[O-] (stereo unspecified)	.	.	2	.	.	.
CN(C[C@@H](CC1CCCCC1)N(C[C@H](Cc1ccccc1)N(CCc1ccccc1)N=O)N=O)N=O	4%	23µM*	-3	5%	?	2
CSc1ncccc1C(=O)NC1CCCc2c1cnn2-c1ccc(C)c(C)c1 (stereo unspecified)	?	8.2µM*	-11	?	7.3µM*	i
